# A number with no mark means an inactive call.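 Rule for the calls: active = AUC reduced over 20% with Padj below 0.05 in at least 2 of 3 replicates; inactive = otherwise.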
# How the values were obtained:
# Assay in all cases: growth AUC relative to DMSO control (median of replicates) (fraction); higher = more growth (less inhibition), active = hit call of the paper
# Settings in all cases: 20 µM; 24 h
# Akkermansia muciniphila = tested on: Akkermansia muciniphila
# How it was run: (§1)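 Gut bacterial monocultures were grown anaerobically at 37 °C in mGAM from a starting OD600 of 0.05 with 20 µM compound (1% DMSO), in round-bottom 96-well plates under pierced gas-permeable seals, and OD600 was read hourly for 24 h. With the minimum OD set to 0, area under the growth curve was normalised to the plate median of solvent-only wells, or to row and column medians on the industrial chemical plate. Each value is the median of three biological replicates grown on separate days.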
# Bacteroides caccae = tested on: Bacteroides caccae
# How it was run: as §1
# Bacteroides clarus = tested on: Bacteroides clarus
# How it was run: as §1
# Bacteroides dorei = tested on: Bacteroides dorei
# How it was run: as §1
# Bacteroides stercoris = tested on: Bacteroides stercoris
# How it was run: as §1
# [1] = tested on: Bacteroides thetaiotaomicron
# How it was run: as §1
# Bacteroides uniformis = tested on: Bacteroides uniformis
# How it was run: as §1
# [2] = tested on: Bifidobacterium longum subsp. longum
# How it was run: as §1
# Clostridium difficile = tested on: Clostridium difficile
# How it was run: as §1
# Collinsella aerofaciens = tested on: Collinsella aerofaciens
# How it was run: as §1
Compound,growth AUC (Akkermansia muciniphila),growth AUC (Bacteroides caccae),growth AUC (Bacteroides clarus),growth AUC (Bacteroides dorei),growth AUC (Bacteroides stercoris),growth AUC [1],growth AUC (Bacteroides uniformis),growth AUC [2],growth AUC (Clostridium difficile),growth AUC (Collinsella aerofaciens)
CC1(C)C(=O)Oc2ccc(OS(C)(=O)=O)cc21,1.03,1.05,0.993,1.02,1.06,0.988,0.986,0.988,0.99,0.997
CCC([O-])=C1C(=O)CC(C(=O)[O-])CC1=O.[Ca+2] (stereo not given),0.965,1,0.998,0.996,1.1,0.958,1.01,1.03,1,0.995
Cc1[nH]oc(=O)c1N=Nc1ccccc1Cl,0.935,0.996,0.95,0.951,0.828,1.01,1.02,1.04,0.964,0.961
Cc1cc(C2CC2)nc(Nc2ccc(O)cc2)n1,0.829,0.999,0.967,0.994,0.968,0.943,0.957,1.04,0.982,0.975
Cc1cc(C)c(C2=C(O)C3(CCCC3)OC2=O)c(C)c1,1.01,1.01,1.02,1.01,1.08,0.986,0.989,1.04,1.04,1.04
[S],1.05,0.954,1,1.07,1.07,1.02,1.06,1.01,1.01,0.946
COC(=O)c1c(Cl)c(Cl)c(C(=O)OC)c(Cl)c1Cl,0.846,1.04,0.985,1.02,0.88,1.02,0.994,0.953,1.07,0.986
CCOC(=O)c1cnn(C)c1S(=O)(=O)NC(=O)Nc1nc(OC)cc(OC)n1,1.08,0.999,1.02,1,1.15,0.966,1.03,1.06,0.982,1
CC1=C(C(=O)Nc2ccccc2)CCCO1,0.955,0.992,1.01,1.01,0.951,0.99,1.06,1.15,1.01,1.01
CC(C)N(C(=O)C(=O)O)c1ccc(F)cc1,1.04,1.02,1.03,1.02,1.23,1.02,0.993,1.05,1.03,1.01
CN(C)C(=O)Nc1ccccc1,0.854,1.03,0.981,1,1.07,0.994,0.978,1.01,1.01,0.984
O=C(O)Cc1cccc2ccccc12,0.984,0.985,0.969,0.971,0.963,1,1.04,1.03,0.994,0.968
O=C(O)COc1ccc(Cl)c2cccnc12,0.981,1.03,1.03,0.976,1.14,0.997,1,0.99,0.954,1.02
CCOCOc1ccc(C(=O)Nc2cccc(Cl)c2Cl)cc1,1.04,0.855,0.881,0.972,0.836,0.884,0.912,0.907,1.02,0.956
CCNc1nc(NC(C)CC)nc(OC)n1 (stereo not given),1.08,1.02,1,1.02,1.29,0.977,0.979,0.986,1.03,1.13
COc1nc(N)nc(C(F)(F)F)n1,0.945,0.985,0.992,1.01,0.988,0.985,1.01,1.04,1.03,1.02
Cl.NCCO/C=C/[C@H](N)C(=O)O,1.02,0.952,1.08,1.03,1.16,1,1.01,1.05,1.02,1.03
CC[N+](CC)(CC(=O)Nc1c(C)cccc1C)Cc1ccccc1.O=C([O-])c1ccccc1,1.24,0.992,1.05,1.04,1.11,0.999,0.993,0.98,1.04,1
CC(C)c1cccc2c(=O)c3ccccc3sc12,1.1,0.922,1.03,0.913,1.21,0.963,0.995,1.06,0.895,0.95
C=CCc1ccc(O)c(OC)c1,0.933,0.993,1.04,1,0.975,0.967,1.03,1.01,1.01,0.973
CC(C)OC(=O)c1cc(C(=O)OC(C)C)cc([N+](=O)[O-])c1,0.939,0.977,0.987,0.974,0.933,0.933,0.924,0.932,0.992,0.947
CCNc1nc(N)nc(Cl)n1,0.954,1.01,1.02,1.01,1.12,1.03,1.02,1,1.03,0.996
CCc1cccc(C)c1N(C(=O)C(=O)O)C(C)COC (stereo not given),0.949,1.03,0.97,1.02,1.1,1.03,1.03,1.03,1.03,1.04
O=C(Nc1ccc(Cl)cc1C(O)c1ccccc1)c1ccncc1 (stereo not given),1.04,0.985,0.946,1.01,0.878,0.97,0.987,1.01,0.982,0.994
Nc1ccc(O)cc1,0.951,1,1.01,0.998,1.11,1.01,1.03,0.921,1.01,1.01
Oc1c(Cl)cc(Cl)c(Cl)c1Cc1c(O)c(Cl)cc(Cl)c1Cl,0.193 (active),0.0131 (active),0.0212 (active),0.0142 (active),0.00917 (active),0.00403 (active),0.0126 (active),0.0988 (active),0.0083 (active),0.0126 (active)
S=C([S-])NCCNC(=S)[S-].[Zn+2],1.16,1.05,0.989,0.999,0.983,0.978,1.03,0.995,0.972,0.992
CC(C)NS(=O)(=O)NC(=O)c1cc(-n2c(=O)cc(C(F)(F)F)[nH]c2=O)c(F)cc1Cl,1.11,1.04,1.01,1.01,0.984,0.991,1.02,0.993,1.02,0.994
